Source: PubChem BioAssay
For some of these results: Entries with a potency or affinity are not part of this list. Activity calls are given as the source filed them.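 Rule for the calls, unless noted: active = primary screen active and over 50% activation in each of two duplicate runs; inactive = the rest.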

Tests used:
[1] = tested on: TRPC4 beta (transient receptor potential cation channel C4), mouse; assay: activators of mouse TRPC4 channel, confirmation, cell-based, Fluo4 calcium, HEK293 TRPC4beta/mu-opioid, duplicates, 10 µM (AID 2426;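 active = fluorescence ratio normalized to control raised more than 50% in primary screen plus both repeat runs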); conditions: Fluo4 calcium fluorescence, at 10 µM; active compounds read high
[2] = tested on: transient receptor potential cation channel C4 beta (TRPC4), mouse; assay: activators of mouse TRPC4 channel, confirmation, cell-based, second round, Fluo4, HEK293 TRPC4beta/mu-opioid, 1 µM (AID 2461); conditions: Fluo4 calcium fluorescence, at 1 µM; active compounds read high
[3] = tested on: TRPC4 (transient receptor potential cation channel C4 beta), mouse; assay: positive allosteric modulators of mouse TRPC4, confirmation, cell-based, second round, Fluo-4, HEK293 TRPC4beta/mu-opioid, 1 µM (AID 2554;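 active = primary screen hit whose fluorescence ratio, in both repeats, exceeds the weak agonist control mean by 3 SD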); conditions: DAMGO EC20, Fluo-4 calcium flux, at 1 µM; active compounds read high
[4] = tested on: TRPC4 beta (transient receptor potential cation channel C4), mouse; assay: positive allosteric modulators of mouse TRPC4, confirmation, cell-based, Fluo-4, HEK293 TRPC4beta/mu-opioid (AID 2555;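 active = primary screen hit whose calcium fluorescence ratio, in both repeats, exceeds the weak agonist control mean by 3 SD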); conditions: DAMGO EC20, Fluo-4 calcium flux, at 10 µM; active compounds read high
[5] = target: Short transient receptor potential channel 4 (Mus musculus) (UniProt Q9QUQ5); assay: inhibitors of mouse TRPC4 channel, confirmation, cell-based, Fluo4, HEK293 TRPC4beta/mu-opioid (AID 2636;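 active = calcium signal cut by more than 3 SD below the full-agonist control yet still positive, in both repeats and the earlier primary screen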); conditions: DAMGO, Fluo4 calcium flux, at 10 µM; active compounds read high
Chain of Short transient receptor potential channel 4 (Mus musculus) (Q9QUQ5 whole entry, looked up): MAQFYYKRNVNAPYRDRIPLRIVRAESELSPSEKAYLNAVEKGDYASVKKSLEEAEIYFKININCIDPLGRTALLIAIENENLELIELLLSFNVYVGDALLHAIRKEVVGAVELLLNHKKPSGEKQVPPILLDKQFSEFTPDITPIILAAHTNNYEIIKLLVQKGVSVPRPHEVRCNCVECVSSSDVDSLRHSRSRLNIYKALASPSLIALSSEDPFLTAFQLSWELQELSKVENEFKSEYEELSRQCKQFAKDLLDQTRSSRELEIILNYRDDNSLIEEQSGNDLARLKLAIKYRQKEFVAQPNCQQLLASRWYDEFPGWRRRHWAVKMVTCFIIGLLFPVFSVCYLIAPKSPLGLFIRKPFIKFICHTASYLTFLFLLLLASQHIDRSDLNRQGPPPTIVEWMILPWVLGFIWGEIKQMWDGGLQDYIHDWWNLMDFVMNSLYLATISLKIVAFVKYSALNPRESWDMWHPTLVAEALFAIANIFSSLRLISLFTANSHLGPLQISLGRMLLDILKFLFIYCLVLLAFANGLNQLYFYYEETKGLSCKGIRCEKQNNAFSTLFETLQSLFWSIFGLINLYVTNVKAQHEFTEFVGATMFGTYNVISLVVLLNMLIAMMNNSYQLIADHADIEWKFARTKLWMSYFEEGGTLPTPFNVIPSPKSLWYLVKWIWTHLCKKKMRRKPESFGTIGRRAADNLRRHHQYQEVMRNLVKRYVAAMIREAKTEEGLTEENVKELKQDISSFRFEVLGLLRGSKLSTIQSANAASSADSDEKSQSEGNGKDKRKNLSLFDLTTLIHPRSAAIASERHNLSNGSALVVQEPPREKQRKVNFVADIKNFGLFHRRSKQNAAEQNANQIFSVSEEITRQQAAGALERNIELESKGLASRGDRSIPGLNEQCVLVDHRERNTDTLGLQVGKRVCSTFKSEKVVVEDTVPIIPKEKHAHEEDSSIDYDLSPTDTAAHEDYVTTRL

[6] = target: Short transient receptor potential channel 4 (Mus musculus) (UniProt Q9QUQ5); assay: inhibitors of mouse TRPC4 channel, confirmation, cell-based, second round, Fluo4, HEK293 TRPC4beta/mu-opioid, 1 µM (AID 2637;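 active = calcium signal ratio cut to more than 3 SD under the fully stimulated control mean yet still positive, in both repeats and the primary screen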); conditions: Fluo4 calcium flux, DAMGO, at 1 µM; active compounds read high
[7] = target: Short transient receptor potential channel 4 (Mus musculus) (UniProt Q9QUQ5); assay: mouse TRPC4 channel activators, dose response, cell-based, HEK293 TRPC4/mu-opioid, Fluo-4 calcium (AID 434937;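 active = primary screen activator hit with a dose response curve and TRPC4 channel activation at any tested dose; inactive = no activation, no dose response, or not a primary hit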)
[8] = target: Short transient receptor potential channel 4 (Mus musculus) (UniProt Q9QUQ5); assay: TRPC4 positive allosteric modulators, dose response, cell-based, HEK293 TRPC4/mu-opioid, Fluo-4 calcium, EC20 DAMGO (AID 434941;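 active = earlier screen potentiator hit that boosts the TRPC4 ion channel at some dose, with a dose response; inactive = no potentiation, no dose response, or not a prior hit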;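 note: calcium entry triggered by an EC20 dose of DAMGO at the co-expressed mu-opioid receptor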)
[9] = target: Short transient receptor potential channel 4 (Mus musculus) (UniProt Q9QUQ5); assay: mouse TRPC4 channel inhibitors, dose response, cell-based, HEK293 TRPC4/mu-opioid, Fluo-4 calcium (AID 434942;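 active = primary screen inhibitor hit that blocks the TRPC4 channel at some tested dose, yielding a dose curve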)
[10] = target: Short transient receptor potential channel 6 (Mus musculus) (UniProt Q61143); assay: inhibition of mouse TRPC6 channel, confirmation, selectivity assay for TRPC4 inhibitor project, cell-based, HEK293, membrane potential dye, duplicate (AID 434948;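 active = active in primary screen and both duplicates, each dropping signal beyond three positive-control SD with fluorescence still positive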); conditions: HEK293 TRPC6, membrane potential dye fluorescence, at 10 µM, stimulated with maximal-effect acetylcholine; active compounds read high
Chain of Short transient receptor potential channel 6 (Mus musculus) (Q61143 whole entry, looked up): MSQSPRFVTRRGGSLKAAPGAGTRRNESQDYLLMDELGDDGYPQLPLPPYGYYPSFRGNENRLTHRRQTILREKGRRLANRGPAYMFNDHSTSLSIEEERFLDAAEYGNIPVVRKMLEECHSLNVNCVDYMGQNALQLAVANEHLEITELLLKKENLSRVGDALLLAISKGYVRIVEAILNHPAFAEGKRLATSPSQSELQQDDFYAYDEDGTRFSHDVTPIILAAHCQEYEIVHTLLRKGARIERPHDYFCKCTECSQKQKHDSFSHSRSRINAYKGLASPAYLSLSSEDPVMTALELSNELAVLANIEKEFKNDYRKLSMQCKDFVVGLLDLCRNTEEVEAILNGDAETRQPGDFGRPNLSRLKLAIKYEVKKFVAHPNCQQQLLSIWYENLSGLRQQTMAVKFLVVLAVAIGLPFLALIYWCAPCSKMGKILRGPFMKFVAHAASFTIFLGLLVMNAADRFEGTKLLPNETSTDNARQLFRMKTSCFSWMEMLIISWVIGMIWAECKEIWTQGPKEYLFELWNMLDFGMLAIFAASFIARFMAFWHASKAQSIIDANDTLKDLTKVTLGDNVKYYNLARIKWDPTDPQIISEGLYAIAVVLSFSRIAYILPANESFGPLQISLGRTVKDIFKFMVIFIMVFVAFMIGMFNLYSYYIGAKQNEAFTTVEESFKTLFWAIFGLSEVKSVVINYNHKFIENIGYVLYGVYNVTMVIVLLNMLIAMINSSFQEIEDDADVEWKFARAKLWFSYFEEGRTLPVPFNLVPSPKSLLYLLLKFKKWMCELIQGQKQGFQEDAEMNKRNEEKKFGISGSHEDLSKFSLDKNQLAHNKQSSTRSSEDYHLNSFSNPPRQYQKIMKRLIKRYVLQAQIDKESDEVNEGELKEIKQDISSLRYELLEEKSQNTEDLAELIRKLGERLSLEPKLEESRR

[11] = target: Short transient receptor potential channel 6 (Mus musculus) (UniProt Q61143); assay: activation of mouse TRPC6 channel, confirmation, selectivity assay for TRPC4 activator project, cell-based, HEK293, membrane potential dye, duplicate (AID 434950;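 active = membrane potential signal rise above negative control mean plus 3 SD in both duplicates, also active in the earlier TRPC4 screen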); conditions: HEK293 TRPC6, membrane potential fluorescence, at 10 µM; active compounds read high
[12] = target: Short transient receptor potential channel 6 (Mus musculus) (UniProt Q61143); assay: TRPC6 potentiation by TRPC4 potentiator hits, confirmation, selectivity assay for TRPC4 potentiator project, HEK293 cells, membrane potential dye, duplicate (AID 434952;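 active = compound raising the membrane signal above positive-control mean plus 3 SD in both repeats, and a primary screen hit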); conditions: HEK293 TRPC6, membrane potential dye fluorescence, at 10 µM, maximal acetylcholine added after compound; active compounds read high
[13] = target: Short transient receptor potential channel 4 (Mus musculus) (UniProt Q9QUQ5); assay: calcium flux activators in TRPC4/5HT1a cells, counter-screen for TRPC4 activator project, cell-based, second counter screen, HEK293 TRPC4/5HT1a, Fluo-4 (AID 434977;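 active = calcium signal rise above buffer-control mean plus 5 SD in both duplicates, and also a hit in the primary screen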); conditions: Fluo-4 calcium flux, at 10 µM; active compounds read high
[14] = calcium flux inhibitors in TRPC4/5HT1a cells, confirmation, counter-screen for TRPC4 inhibitor project, cell-based, second counter screen, HEK293 TRPC4/5HT1a, Fluo-4 (AID 434978;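 active = primary screen active whose calcium signal fell more than 3 SD beyond the full-serotonin control mean in both duplicate plates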;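 note: serotonin given first at submaximal then at maximal dose after compound preincubation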); conditions: Fluo-4 calcium flux, at 10 µM, serotonin added to trigger calcium flux; active compounds read high
[15] = tested on: TRPC4 (mouse), co-expressed with 5HT1a in HEK293; assay: calcium flux potentiators in TRPC4/5HT1a cells, confirmation, counter-screen for TRPC4 potentiator project, cell-based, second counter screen, HEK293 TRPC4/5HT1a, Fluo-4 (AID 434979;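 active = signal rise over 3 SD above mean of control wells given weak agonist, in both repeats and first screen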); conditions: Fluo-4 calcium flux, at 10 µM, serotonin added at its EC20 dose; active compounds read high
[16] = calcium flux activation in mu-opioid HEK293 cells, confirmation, counter-screen for TRPC4 activator project, cell-based, HEK293 mu-opioid receptor line (AID 449723;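 active = hit in primary screen, with calcium signal over 5 SD above buffer well mean in both duplicates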;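 note: counter screen cells carry the mu-opioid receptor alone and lack TRPC4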); conditions: Fluo-4 calcium fluorescence, at 10 µM; active compounds read high
[17] = calcium flux enhancement in mu-opioid HEK293 cells, confirmation, counter-screen for TRPC4 allosteric potentiator project, cell-based, HEK293 mu-opioid receptor line (AID 449724;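 active = calcium signal rise more than 3 SD above the low-dose agonist control mean, in both duplicate plates and the primary screen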); conditions: Fluo-4 calcium flux, at 10 µM, compound added before EC20 DAMGO stimulus; active compounds read high

O=C(COc1coc(CN2CCN(c3ccccc3F)CC2)cc1=O)Nc1ccccc1
outcome [1]: inactive | outcome [2]: inactive | outcome [3]: inactive | outcome [4]: inactive | outcome [5]: inactive | outcome [6]: inactive | outcome [7]: inactive | outcome [8]: inactive | outcome [9]: inactive | outcome [10]: inactive | outcome [11]: inactive | outcome [12]: inactive | outcome [13]: inactive | outcome [14]: inactive | outcome [15]: inactive | outcome [16]: inactive | outcome [17]: inactive

CCN(CC(=O)NCc1ccc(Cl)cc1)CC(=O)NC1(C#N)CCCC1
outcome [1]: inactive | outcome [2]: inactive | outcome [3]: inactive | outcome [4]: inactive | outcome [5]: inactive | outcome [6]: inactive | outcome [7]: inactive | outcome [8]: inactive | outcome [9]: inactive | outcome [10]: inactive | outcome [11]: inactive | outcome [12]: inactive | outcome [13]: inactive | outcome [14]: inactive | outcome [15]: inactive | outcome [16]: inactive | outcome [17]: inactive

CCn1c(/C=C/Nc2ccccc2)[n+](CC)c2ccc(Cl)cc21
outcome [1]: inactive | outcome [2]: inactive | outcome [3]: inactive | outcome [4]: inactive | outcome [5]: inactive | outcome [6]: inactive | outcome [7]: inactive | outcome [8]: inactive | outcome [9]: inactive | outcome [10]: inactive | outcome [11]: inactive | outcome [12]: inactive | outcome [13]: inactive | outcome [14]: inactive | outcome [15]: inactive | outcome [16]: inactive | outcome [17]: inactive

COc1cc2c(C(=O)N3CCN(C)CC3)c(CSc3ccccc3)n(C)c2cc1Br
outcome [1]: inactive | outcome [2]: inactive | outcome [3]: inactive | potentiation [4]: 25% (active) | outcome [5]: inactive | outcome [6]: inactive | outcome [7]: inactive | outcome [8]: inactive | outcome [9]: inactive | outcome [10]: inactive | outcome [11]: inactive | outcome [12]: inactive | outcome [13]: inactive | outcome [14]: inactive | potentiation [15]: 10.5% (active) | outcome [16]: inactive | outcome [17]: inactive

CCOc1ccccc1C(=O)NCCc1cnc[nH]1
outcome [1]: inactive | outcome [2]: inactive | outcome [3]: inactive | potentiation [4]: 10% (active) | outcome [5]: inactive | outcome [6]: inactive | outcome [7]: inactive | outcome [8]: inactive | outcome [9]: inactive | outcome [10]: inactive | outcome [11]: inactive | outcome [12]: inactive | outcome [13]: inactive | outcome [14]: inactive | potentiation [15]: 16.9% (active) | outcome [16]: inactive | outcome [17]: inactive

Cc1[nH]c2ccccc2c1C(=O)CN1C(=O)NC(C)(c2ccc(Cl)cc2Cl)C1=O (stereo unspecified)
outcome [1]: inactive | outcome [2]: inactive | outcome [3]: inactive | potentiation [4]: 21% (active) | outcome [5]: inactive | outcome [6]: inactive | outcome [7]: inactive | outcome [8]: inactive | outcome [9]: inactive | outcome [10]: inactive | outcome [11]: inactive | outcome [12]: inactive | outcome [13]: inactive | outcome [14]: inactive | potentiation [15]: 37.7% (active) | outcome [16]: inactive | outcome [17]: inactive

COc1ccc(NS(=O)(=O)c2csc(C(N)=O)c2)cc1OC
outcome [1]: inactive | outcome [2]: inactive | outcome [3]: inactive | outcome [4]: inactive | outcome [5]: inactive | outcome [6]: inactive | outcome [7]: inactive | outcome [8]: inactive | outcome [9]: inactive | outcome [10]: inactive | outcome [11]: inactive | outcome [12]: inactive | outcome [13]: inactive | outcome [14]: inactive | potentiation [15]: 12.9% (active) | outcome [16]: inactive | outcome [17]: inactive

CCOc1ccc(S(=O)(=O)N2CCN(C(=S)NC3CC3)CC2)cc1
outcome [1]: inactive | outcome [2]: inactive | outcome [3]: inactive | potentiation [4]: 9% (active) | outcome [5]: inactive | outcome [6]: inactive | outcome [7]: inactive | outcome [8]: inactive | outcome [9]: inactive | outcome [10]: inactive | outcome [11]: inactive | outcome [12]: inactive | outcome [13]: inactive | outcome [14]: inactive | potentiation [15]: 30.7% (active) | outcome [16]: inactive | outcome [17]: inactive
